Source: PubChem (The Scripps Research Institute Molecular Screening Center)
Shown are actives, neighbours in structure and some others; about 4.1% of the full set was active somewhere.
DAX1 inh-1: inhibitors of DAX1 repression of SF-1 activated StAR promoter | HEK293T StAR-luciferase reporter, SF-1/DAX-1 repression relief | inhibition, % at 6.8 µM | hit rate 1.1% among 370,000 | AID 652010;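 active = inhibition above the mean over all tested compounds plus 3 SD, cut at about 3.6% in these data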;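 note: 0% = DAX-1 cells with DMSO and 100% = cells lacking DAX-1 with DMSO; higher inhibition means more luminescence from relief of DAX-1 repression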
ssDAF-12 act: activates DAF-12 receptor from parasite S. stercoralis. HEK293 ssDAF-12/GRIP1 lit1-tk-luc reporter, luminescence; % of 3 µM dafachronic acid response. activation, % at 6.8 µM. hit rate 1% among 370,000;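 active = activation above the mean over all tested compounds plus 3 SD, cut at about 0.9% in these data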;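 note: 0% = DMSO-only wells and 100% = 3 µM delta7-dafachronic acid wells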
DAX1 inh-2: NR0B1 (DAX1) inhibition; inhibition, % at 6.75 µM; AID 504766; hit rate 0.99% among 340,000; HEK293 Gal4-DAX1 luciferase reporter, luminescence;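 active = inhibition above the mean over all tested compounds plus 3 SD, cut at about 4.2% in these data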;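 note: 0% = DAX1-transfected cells with DMSO and 100% = empty-vector control cells with DMSO; inhibition shows as a rise in luminescence from relieved DAX1 repression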
Target sequence (P51843 207-470 limits assumed): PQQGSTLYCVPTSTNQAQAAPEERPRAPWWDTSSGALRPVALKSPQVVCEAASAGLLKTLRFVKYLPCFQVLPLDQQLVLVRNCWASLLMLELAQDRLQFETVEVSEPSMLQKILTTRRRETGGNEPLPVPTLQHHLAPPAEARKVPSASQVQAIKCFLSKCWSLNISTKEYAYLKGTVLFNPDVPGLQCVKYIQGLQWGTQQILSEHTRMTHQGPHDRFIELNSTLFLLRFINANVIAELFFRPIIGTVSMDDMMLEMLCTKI
hgDAF12 agonist: agonists of H. glycines DAF-12 nuclear receptor; HEK293 GAL4-hgDAF12 UAS-luciferase reporter, agonist luminescence; normalized to butyrate control; hit rate 1.8% among 370,000; AID 687014; activation, % at 6.8 µM;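 active = activation above a cutoff set at the mean of all screened compounds plus 3 SD, cut at about 10% in these data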;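 note: 0% = DMSO wells and 100% = sodium butyrate wells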
hcDAF-12 act: activators of H. contortus DAF-12 nuclear receptor; hit rate 1.4% among 370,000; HEK293 hcDAF-12 lit1-tk-luc reporter, luminescence; 0% DMSO, 100% Δ7-dafachronic acid; activation, % at 6.8 µM;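 active = activation above the mean of all tested compounds plus 3 SD, cut at about 5.5% in these data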;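 note: 100% = response to 3 µM Δ7-dafachronic acid high control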
Starred values were filed as active, the others as inactive.

Results for O=C(NCCc1ccccc1)c1ccc2nccnc2c1 ?
DAX1 inh-1: 4.2*; ssDAF-12 act: 0; DAX1 inh-2: -1; hgDAF12 agonist: 11*; hcDAF-12 act: 5

How did O=C1C[C@@H](c2ccccc2)N=C2N(Cc3ccc4c(c3)OCO4)C/C(=C/c3ccccc3)N12 do in these assays?
DAX1 inh-1: 0; ssDAF-12 act: -2; hgDAF12 agonist: -3; hcDAF-12 act: -3

Results for CCc1cccc(NC(=O)Cn2c3[n+](c4ccc(C(F)(F)F)cc42)CCCCC3)c1 ?
DAX1 inh-1: 0; ssDAF-12 act: -1; DAX1 inh-2: -1; hgDAF12 agonist: -5; hcDAF-12 act: 0

How did O=C(N[C@H](C(=O)N1CCC[C@H]1C(=O)NCCc1ccccc1Cl)C1CCCCC1)c1cccs1 do in these assays?
DAX1 inh-1: 1; ssDAF-12 act: -1; hgDAF12 agonist: 0; hcDAF-12 act: -2

Results for C=CCN=C1NC(c2cccc(F)c2)C(C(=O)OC)=C(C)N1Cc1cccc(C(F)(F)F)c1 (centres undefined) ?
DAX1 inh-1: 0; ssDAF-12 act: -1; hgDAF12 agonist: -3; hcDAF-12 act: -2

How did CCOc1ccc(NC(=O)Nc2ccc3nsnc3c2)cc1 do in these assays?
DAX1 inh-1: 0; ssDAF-12 act: -1; DAX1 inh-2: 0; hgDAF12 agonist: 8; hcDAF-12 act: 1

How did O=C(CC(O)CCc1ccccc1)c1ccc(O)cc1 (centres undefined) do in these assays?
DAX1 inh-1: 2; ssDAF-12 act: -1; DAX1 inh-2: 8.4*; hgDAF12 agonist: 1; hcDAF-12 act: 2

What do the screens show for `O=c1cc(-c2ccccc2)c2c([nH]1)CCCC2`?
DAX1 inh-1: -1; ssDAF-12 act: -1; DAX1 inh-2: 0; hgDAF12 agonist: 1; hcDAF-12 act: 5.7*

Results for Cc1cccc(CN2CCN(C(=S)Nc3ccccc3)CC2)c1 ?
DAX1 inh-1: 1; ssDAF-12 act: -2; DAX1 inh-2: 11*; hgDAF12 agonist: 0; hcDAF-12 act: 1

How did COC(=O)[C@]12C[C@H](CC(=O)N3CCC(c4ccccc4)CC3)C(=O)N(Cc3ccco3)C1=C[C@H](C(C)C)O[C@@H]2C1CC1 do in these assays?
DAX1 inh-1: -1; ssDAF-12 act: 0; hgDAF12 agonist: -3; hcDAF-12 act: -3

What do the screens show for `O=C(O)c1ccc(/C=N\Nc2ccccn2)cc1`?
DAX1 inh-1: 1; ssDAF-12 act: 0; DAX1 inh-2: 3; hgDAF12 agonist: 8; hcDAF-12 act: 6.5*

Results for Cc1ccc(Nc2ncc3c(n2)CC(C)(C)CC3=O)cc1 ?
DAX1 inh-1: 4; ssDAF-12 act: 0; DAX1 inh-2: 6.0*; hgDAF12 agonist: 13*; hcDAF-12 act: 3

Results for COC(=O)c1ccccc1NC(=O)C1CC=CCC1C(=O)O (centres undefined) ?
DAX1 inh-1: 0; ssDAF-12 act: -1; DAX1 inh-2: 1; hgDAF12 agonist: -1; hcDAF-12 act: 0

Results for COC(=O)c1cnn(-c2ccc(F)cc2F)c1/C=N/NC(=S)Nc1ccccc1 ?
ssDAF-12 act: -3; hgDAF12 agonist: -3; hcDAF-12 act: -3

What do the screens show for `Cn1c(CN2CCN(c3cccc(Cl)c3)CC2)nc2ccccc21`?
DAX1 inh-1: -1; ssDAF-12 act: -1; DAX1 inh-2: -1; hgDAF12 agonist: 0; hcDAF-12 act: 5.8*

Results for Cc1sc2ccccc2c1CNC[C@H]1O[C@@H](n2cnc(C(N)=O)n2)[C@H](O)[C@@H]1O ?
DAX1 inh-1: 1; ssDAF-12 act: 1.0*; DAX1 inh-2: 1; hgDAF12 agonist: -3; hcDAF-12 act: -1

Results for Cc1ccc(OCCOc2c(Cl)cc(Cl)cc2Cl)c([N+](=O)[O-])n1 ?
ssDAF-12 act: -1; hgDAF12 agonist: 8; hcDAF-12 act: 2

How did CC(c1ccco1)N(C(=O)C12CC3(C)CC(C)(CC(C)(C3)C1)C2)c1ccccn1 (centres undefined) do in these assays?
DAX1 inh-1: 0; ssDAF-12 act: -1; DAX1 inh-2: 5.4*; hgDAF12 agonist: 0; hcDAF-12 act: -2

Results for S=C(NCc1ccccc1Cl)Nc1ccccc1Cl ?
DAX1 inh-1: 0; ssDAF-12 act: -1; DAX1 inh-2: 7.4*; hgDAF12 agonist: 5; hcDAF-12 act: -1

Results for COc1ccc(-n2c(SCC(=O)Nc3cc(C)on3)nc3c([nH]c4ccccc43)c2=O)cc1 ?
DAX1 inh-1: 3; ssDAF-12 act: 1.1*; DAX1 inh-2: 0; hgDAF12 agonist: 4; hcDAF-12 act: 3

What do the screens show for `O=C(Nc1ccc2oc(=O)ccc2c1)c1cc2ccccc2o1`?
DAX1 inh-1: 0; ssDAF-12 act: 0; DAX1 inh-2: 2; hgDAF12 agonist: 6; hcDAF-12 act: 4

What do the screens show for `CCCCOc1ccc(C(=O)Nc2ccc(SC(F)F)cc2)cc1OC`?
DAX1 inh-1: 0; ssDAF-12 act: -2; DAX1 inh-2: 0; hgDAF12 agonist: -1; hcDAF-12 act: -1

Results for Brc1ccc(-c2nnc(-c3ccc4c(c3)OCO4)o2)o1 ?
DAX1 inh-1: 2; ssDAF-12 act: -1; DAX1 inh-2: 1; hgDAF12 agonist: 9; hcDAF-12 act: 0

How did COC(=O)C1=C(C)N(Cc2ccccc2C(F)(F)F)C(=NCc2ccc(OC)cc2)NC1c1ccc(Cl)cc1 (centres undefined) do in these assays?
DAX1 inh-1: -1; ssDAF-12 act: -1; hgDAF12 agonist: 3; hcDAF-12 act: 1

How did CNc1nc(Nc2ccc(Br)cc2)nc(N)c1[N+](=O)[O-] do in these assays?
DAX1 inh-1: 1; ssDAF-12 act: 1.2*; DAX1 inh-2: 1; hgDAF12 agonist: 3; hcDAF-12 act: 6

Results for COc1ccccc1C(=O)NNC(=O)c1cccc(C)c1 ?
DAX1 inh-1: 1; ssDAF-12 act: 1.1*; DAX1 inh-2: 2; hgDAF12 agonist: 8; hcDAF-12 act: 5

Results for CCn1c(=N)n(CC(=O)c2ccc(OC)cc2)c2ccccc21 ?
DAX1 inh-1: 1; ssDAF-12 act: -1; DAX1 inh-2: 0; hgDAF12 agonist: 0; hcDAF-12 act: 2

Results for CCOC(=O)N1CCN(C(=O)C[C@@H]2C(=O)N(Cc3ccc(OC)cc3)/C3=C/CCCCC[C@@]32C(=O)OCC)CC1 ?
DAX1 inh-1: 0; ssDAF-12 act: -2; hgDAF12 agonist: 1; hcDAF-12 act: -2

How did O=C(CSc1nc2ccccc2c(=O)n1NC(=O)c1ccccc1)c1ccc(Cl)cc1 do in these assays?
DAX1 inh-1: 3; ssDAF-12 act: 0; DAX1 inh-2: 3; hgDAF12 agonist: 12*; hcDAF-12 act: 3

How did COC(=O)C1=C(C)N(C)C(=NCc2cccc(C(F)(F)F)c2)NC1c1ccc(F)cc1 (centres undefined) do in these assays?
DAX1 inh-1: 0; ssDAF-12 act: -1; hgDAF12 agonist: 4; hcDAF-12 act: 0

How did CCCCc1c(-c2ccccc2OC)ncn1Cc1ccccc1Cl do in these assays?
DAX1 inh-1: -1; ssDAF-12 act: -2; hgDAF12 agonist: -2; hcDAF-12 act: -2

Results for CCOC(=O)N1CCN(c2c(NCCN3CCCCC3CC)c(=O)c2=O)CC1 (centres undefined) ?
DAX1 inh-1: 4.2*; ssDAF-12 act: -1; DAX1 inh-2: 0; hgDAF12 agonist: -2; hcDAF-12 act: -1

How did CC1=NC(=O)C(N=Nc2ccccc2)N1c1ccccc1 (centres undefined) do in these assays?
DAX1 inh-1: 1; ssDAF-12 act: 1; DAX1 inh-2: 4.6*; hgDAF12 agonist: 4; hcDAF-12 act: 5
